Screening results deposited in PubChem BioAssay by National Center for Advancing Translational Sciences (NCATS).
Shown are actives, neighbours in structure and some others; about 12% of the full set was active somewhere.
BAZ2B block – BAZ2B (human) inhibition | AlphaScreen BAZ2B-H3K14Ac peptide displacement | Potency, µM (titrated, usually from 114 µM), for the others: at the top dose activity change, negative = inhibition, hits mostly inhibitors | 360,000 tested, 4.4% active; further: potency means the concentration at half of the fitted maximal effect; on the % scale 0 is the no-effect control and ±100 the full control effect; nearly all actives have a fitted effect of over 60% in size
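In this displacement format the biotinylated H3(5-23) peptide acetylated at Lys14 serves as ligand at 50 nM, with BAZ2B at 50 nM in PBS pH 7.4 containing 0.01% Tween-20. Donor and acceptor beads are 10 ug/mL final.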
PLK1 PBD inh – blocks phosphopeptide binding to human PLK1 polo-box domain; Plk1 PBD binding of FITC phosphopeptide, fluorescence polarization; 360,000 tested, 2.8% active; P53350; Potency, µM, for inactives: max response, negative = inhibition, actives largely listed as inhibitors; AID 720504; further: potency means the concentration at half of the fitted maximal effect; series mostly up to about 57 µM; on the % scale 0 is the no-effect control and ±100 the full control effect; nearly all actives have a fitted effect of over 65% in size
HP1b binding inh – inhibitors of HP1-beta chromodomain binding to methylated histone tails; P83916; 390,000 tested, 0.56% active; Potency, µM (highest dose often 114 µM), without a hit: at the highest dose activity change, negative = inhibition, actives largely listed as inhibitors; AlphaScreen HP1-beta / biotin-H3K9me3 peptide binding; AID 540317; further: potency means the concentration at half of the fitted maximal effect; nearly all actives have a fitted effect of over 70% in size
Target sequence (P83916 whole entry, looked up): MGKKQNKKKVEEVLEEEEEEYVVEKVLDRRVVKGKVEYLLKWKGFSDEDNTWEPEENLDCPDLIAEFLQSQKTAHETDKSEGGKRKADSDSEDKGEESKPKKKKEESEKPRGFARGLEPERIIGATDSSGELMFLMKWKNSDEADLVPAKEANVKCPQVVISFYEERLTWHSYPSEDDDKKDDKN
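AlphaScreen: HP1-beta (50 nM) preformed 30 min with biotin-H3(1-18)K9me3 peptide (50 nM) in PBS pH 7.4, 0.01% Tween-20. Compound added for 30 min at RT, then streptavidin donor/nickel chelate acceptor beads (10 ug/mL) for 30 min.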
PI5P4Ka inh – PI5P4K alpha (human) kinase inhibition; P48426; PI5P4Kalpha enzyme, ADP-Glo luminescence, 60 min; hits give low values; max response, %; 330,000 tested, 1.2% active; AID 652105; active means max response of -50% or lower; inconclusive means between -30% and -50%; inactive means -30% or higher; further: value at the top dose of about 77 µM; on the % scale 0 is the no-effect control and ±100 the full control effect
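qHTS, 1536-well: enzyme/substrate mix, compound by pin tool, 5 microM ATP final; RT 60 min; ADP-Glo reagents 1 (45 min) then 2 (30 min); luminescence.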
G9a inh – blocks human histone lysine methyltransferase G9a; G9a H3K9 monomethylation, AlphaScreen, 2 h; 350,000 tested, 8.8% active; Q96KQ7; Potency, µM (doses to about 102 µM), for inactives: at the top dose activity, negative = inhibition, most hits filed as inhibitors; further: potency means the concentration at half of the fitted maximal effect; on the % scale 0 is the no-effect control and ±100 the full control effect; nearly all actives have a fitted effect of over 75% in size
Target sequence (Q96KQ7 913-1193 limits assumed): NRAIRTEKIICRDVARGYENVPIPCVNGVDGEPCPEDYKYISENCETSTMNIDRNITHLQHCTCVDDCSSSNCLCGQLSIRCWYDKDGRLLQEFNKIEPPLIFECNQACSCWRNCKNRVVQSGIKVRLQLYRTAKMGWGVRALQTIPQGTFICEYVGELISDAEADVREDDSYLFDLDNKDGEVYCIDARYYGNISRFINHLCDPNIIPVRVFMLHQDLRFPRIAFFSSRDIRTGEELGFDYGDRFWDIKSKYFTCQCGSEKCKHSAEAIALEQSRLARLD
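Methyltransferase reactions run at room temperature for 2 h (20 nM enzyme, 500 nM biotin-H3K9 peptide, 20 uM SAM) after a 15 min compound preincubation; product detected by AlphaScreen beads and anti-H3K9me1 antibody.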
JMJD2A Tudor – inhibitors of human JMJD2A Tudor domain | O75164 | AlphaScreen JMJD2A-Tudor / H3K4me3 peptide binding | Potency, µM (titrated, usually from 114 µM), for inactives: top-dose activity change, negative = inhibition, actives largely listed as inhibitors | 390,000 tested, 4.4% active | AID 504339; further: potency means the concentration at half of the fitted maximal effect; on the % scale 0 is the no-effect control and ±100 the full control effect; nearly all actives have a fitted effect of over 50% in size
Active calls of the source: *; ? = inconclusive; / = no result given; [ ] = dose if it differs, or a comment. Unless noted, the call rests on the fitted dose curve; in most records, active means well fitted curve in the direction sought with a large enough effect; inconclusive means small, poorly fitted or top-dose-only effect, or another doubt; inactive means no such curve, though single readings can be large; an effect the other way counts as inactive or inconclusive.

SMILES	BAZ2B block	PLK1 PBD inh	HP1b binding inh	PI5P4Ka inh	G9a inh	JMJD2A Tudor
CCc1ccc(-n2c(SCC(=O)NC(C)CC)nc3n[nH]c(C)c3c2=N)cc1 (centres undefined)	7%	/	37%	/	8%[59 µM]	-21%
CC1(C)Cc2c(sc3c2c(=N)n(Cc2ccco2)c(=O)n3Cc2ccc(Cl)cc2)CO1	/	7%	-1%	1	?	-25%
O=C(CN1CCc2[nH]c3ccccc3c2C1)N1CCCCC1	-34%	2%	11%	8	16%[12.7 µM]	-19%
CN1C(=O)C(CC(=O)NC2CCCCC2)SC1=Nc1ccccc1 (centres undefined)	25%	30µM*	20%	-16	17%[59 µM]	?
CC12CCC(C(=O)NNc3ccccc3)(OC1=O)C2(C)C (centres undefined)	-19%	2%	48%	6	56µM*	2%
COc1ccc(N=N/C(=C\O)C(=O)c2ccco2)cc1	40µM*	27µM*	-26%	-9	?	-11%[11.4 µM]
S=C(c1ccc(-c2ccc(Cl)cc2)o1)N1CCCCC1	28µM*	-18%	?	/	13µM*	22µM*
COc1ccccc1-c1nc2c(c(SCC(=O)Nc3ccccc3F)n1)Cc1c(CO)cnc(C)c1O2	-17%	/	36%	/	-43%[59 µM]	-14%
C[C@H](CO)N1C[C@H](C)[C@H](CN(C)S(=O)(=O)c2cccs2)Oc2ncc(-c3cc4ccccc4o3)cc2C1=O	/	-4%	/	3	/	/
O=C(Nc1cc(S(=O)(=O)N2CCCCC2)ccc1Cl)c1ccccc1NS(=O)(=O)c1ccc(F)cc1	-6%	?	12%	-15	17%[59 µM]	-33%
O=C(O)CN1C(=O)/C(=C\c2cc(Br)ccc2OCc2ccc(Cl)cc2Cl)SC1=S	25µM*	12µM*	?	-6	40%[0.501 µM]	20µM*
Cc1cccc(NCc2ccc(N(C)C)cc2)n1	40µM*	2%	?	-1	50µM*	50µM*
C=CCSc1nc2c(c(=O)[nH]c(=O)n2C)n1C/C=C(/C)Cl	11%	-18%	57%	-3	16%[59 µM]	-6%[57.1 µM]
CCCCn1c(OC(=S)N(CC)CC)cc(C)nc1=S	/	-3%	/	-2	/	/
Cn1cnnc1SCC(=O)Nc1nc(-c2ccccc2)cs1	?	-2%	42%	2	-18%	6%
COc1ccc(NC2=NCC(=O)N2Cc2cccs2)cc1	-5%	1%	34%	3	-18%	-15%
CCN=C1S/C(=C/c2ccc(-c3ccc(Cl)cc3C(=O)O)o2)C(=O)N1CC	?	?	44%	-25	45µM*	-15%
COc1cnc(-c2ccccn2)[nH]c1=O	1.3µM*	-16%	31%	-2	34%	40µM*
COc1ccc(CN2CCN(C(=O)c3cccnc3)CC2)cc1Br	35µM*	-3%	?	/	18µM*	3.2µM*
CC(C)N(C(=O)COC(=O)c1cncc(Br)c1)C(C)C	-18%	21µM*	-11%	-8	-1%	?
COc1ccc(NC(=O)c2c(NCc3cccc(OC)c3)sc3c2CCC3)cc1	-5%	/	-6%	/	14µM*	-29%
Cc1ccc(C)c(Cn2c(O)c(N=NC(=S)Nc3ccccc3F)c3ccccc32)c1	1%	24µM*	?	-24	?	?
CCOC(=O)N1CCN(S(=O)(=O)c2ccc(C(=O)N(CCN(CC)CC)c3nc4c(C)cccc4s3)cc2)CC1	?	1%	-11%	0	50µM*	?
CCc1ccc2occ(CC(=O)Nc3sc4c(c3C(=O)NCCOC)CCCC4)c2c1	-3%	/	31%	/	7%[59 µM]	-34%
COc1ccc(OCc2nc(C#N)c(NCc3ccccc3Cl)o2)cc1	?	/	-18%	/	-46%[59 µM]	?
